# In the supplement of paper PMC4466140:
# How the values were obtained:
# Experiment in all cases: SPOT peptide array binding signal intensity (averaged, normalized) (arbitrary units (background-subtracted, floor 0; scale differs between SH3 domains)); higher = stronger binding of the SH3 domain to the peptide
# AgAbp1 = molecular target: AgAbp1
# Method in brief: (§1)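 Four yeast species supplied the SH3 domains, which were expressed as GST fusions in E. coli BL21(DE3) and purified on glutathione Sepharose. Incubation with cellulose membranes carrying synthetic 15-mer peptides, cysteines exchanged for serines, ran overnight at 4°C at 10 μg/ml in TBS-based blocking buffer. Binding signal is reported as normalized, background-subtracted spot intensity averaged over replicates, in arbitrary units not shared between domains.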
# AgBbc1 = molecular target: AgBbc1
# Method in brief: as §1
# AgBem1-D1 = molecular target: AgBem1-D1
# Method in brief: as §1
# AgBzz1-D1 = molecular target: AgBzz1-D1
# Method in brief: as §1
# AgBzz1-D2 = molecular target: AgBzz1-D2
# Method in brief: as §1
# AgCyk3 = molecular target: AgCyk3
# Method in brief: as §1
# AgFus1 = molecular target: AgFus1
# Method in brief: as §1
# AgHof1 = molecular target: AgHof1
# Method in brief: as §1
# AgHse1 = molecular target: AgHse1
# Method in brief: as §1
# AgLsb1 = molecular target: AgLsb1
# Method in brief: as §1
# AgLsb4 = molecular target: AgLsb4
# Method in brief: as §1
# AgMyo5 = molecular target: AgMyo5
# Method in brief: as §1
# AgNbp2 = molecular target: AgNbp2
# Method in brief: as §1
# AgRvs167 = molecular target: AgRvs167
# Method in brief: as §1
# AgSho1 = molecular target: AgSho1
# Method in brief: as §1
# AgSla1-D1-D2 = molecular target: AgSla1-D1-D2
# Method in brief: as §1
# AgSla1-D3 = molecular target: AgSla1-D3
# Method in brief: as §1
# CaAbp1-D1 = molecular target: CaAbp1-D1
# Method in brief: as §1
# CaAbp1-D2 = molecular target: CaAbp1-D2
# Method in brief: as §1
# CaBbc1 = molecular target: CaBbc1
# Method in brief: as §1
# CaBem1-D1 = molecular target: CaBem1-D1
# Method in brief: as §1
# CaBzz1-D1 = molecular target: CaBzz1-D1
# Method in brief: as §1
# CaBzz1-D2 = molecular target: CaBzz1-D2
# Method in brief: as §1
# CaCyk3 = molecular target: CaCyk3
# Method in brief: as §1
# CaFus1 = molecular target: CaFus1
# Method in brief: as §1
# CaHof1 = molecular target: CaHof1
# Method in brief: as §1
# CaHse1 = molecular target: CaHse1
# Method in brief: as §1
# CaLsb1 = molecular target: CaLsb1
# Method in brief: as §1
# CaLsb4 = molecular target: CaLsb4
# Method in brief: as §1
# CaMyo5 = molecular target: CaMyo5
# Method in brief: as §1
# CaNbp2 = molecular target: CaNbp2
# Method in brief: as §1
# CaRvs167 = molecular target: CaRvs167
# Method in brief: as §1
# CaRvs167-3 = molecular target: CaRvs167-3
# Method in brief: as §1
# CaSho1 = molecular target: CaSho1
# Method in brief: as §1
# CaSla1-D1-D2 = molecular target: CaSla1-D1-D2
# Method in brief: as §1
# CaSla1-D3 = molecular target: CaSla1-D3
# Method in brief: as §1
# ScAbp1 = molecular target: ScAbp1
# Method in brief: as §1
# ScBbc1 = molecular target: ScBbc1
# Method in brief: as §1
# ScBem1-D1 = molecular target: ScBem1-D1
# Method in brief: as §1
# ScBzz1-D1 = molecular target: ScBzz1-D1
# Method in brief: as §1
# ScBzz1-D2 = molecular target: ScBzz1-D2
# Method in brief: as §1
# ScCyk3 = molecular target: ScCyk3
# Method in brief: as §1
# ScFus1 = molecular target: ScFus1
# Method in brief: as §1
# ScHof1 = molecular target: ScHof1
# Method in brief: as §1
# ScHse1 = molecular target: ScHse1
# Method in brief: as §1
# ScLsb1 = molecular target: ScLsb1
# Method in brief: as §1
# ScLsb2 = molecular target: ScLsb2
# Method in brief: as §1
# ScLsb3 = molecular target: ScLsb3
# Method in brief: as §1
# ScLsb4 = molecular target: ScLsb4
# Method in brief: as §1
# ScMyo3 = molecular target: ScMyo3
# Method in brief: as §1
# ScMyo5 = molecular target: ScMyo5
# Method in brief: as §1
# ScNbp2 = molecular target: ScNbp2
# Method in brief: as §1
# ScPex13 = molecular target: ScPex13
# Method in brief: as §1
# ScRvs167 = molecular target: ScRvs167
# Method in brief: as §1
# ScSho1 = molecular target: ScSho1
# Method in brief: as §1
# ScSla1-D1-D2 = molecular target: ScSla1-D1-D2
# Method in brief: as §1
# ScSla1-D3 = molecular target: ScSla1-D3
# Method in brief: as §1
# SpAbp1-D1 = molecular target: SpAbp1-D1
# Method in brief: as §1
# SpBbc1 = molecular target: SpBbc1
# Method in brief: as §1
# SpBzz1-D1 = molecular target: SpBzz1-D1
# Method in brief: as §1
# SpBzz1-D2 = molecular target: SpBzz1-D2
# Method in brief: as §1
# SpCyk3 = molecular target: SpCyk3
# Method in brief: as §1
# SpHof1 = molecular target: SpHof1
# Method in brief: as §1
# SpHof1-2 = molecular target: SpHof1-2
# Method in brief: as §1
# SpHof1-3 = molecular target: SpHof1-3
# Method in brief: as §1
# SpHse1 = molecular target: SpHse1
# Method in brief: as §1
# SpLsb1 = molecular target: SpLsb1
# Method in brief: as §1
# SpLsb4 = molecular target: SpLsb4
# Method in brief: as §1
# SpMyo1 = molecular target: SpMyo1
# Method in brief: as §1
# SpNbp2 = molecular target: SpNbp2
# Method in brief: as §1
# SpPex13 = molecular target: SpPex13
# Method in brief: as §1
# SpRvs167 = molecular target: SpRvs167
# Method in brief: as §1
# SpSla1-D1-D2 = molecular target: SpSla1-D1-D2
# Method in brief: as §1
# SpSla1-D3 = molecular target: SpSla1-D3
# Method in brief: as §1
binder,measurement,setting,value
QQEQNTPPLPPKPKS,SPOT peptide array binding signal intensity,AgAbp1,10.5
same,SPOT peptide array binding signal intensity,AgBbc1,≤ 0
same,SPOT peptide array binding signal intensity,AgBem1-D1,≤ 0
same,SPOT peptide array binding signal intensity,AgBzz1-D1,194
same,SPOT peptide array binding signal intensity,AgBzz1-D2,5.5
same,SPOT peptide array binding signal intensity,AgCyk3,≤ 0
same,SPOT peptide array binding signal intensity,AgFus1,≤ 0
same,SPOT peptide array binding signal intensity,AgHof1,760
same,SPOT peptide array binding signal intensity,AgHse1,≤ 0
same,SPOT peptide array binding signal intensity,AgLsb1,≤ 0
same,SPOT peptide array binding signal intensity,AgLsb4,151
same,SPOT peptide array binding signal intensity,AgMyo5,≤ 0
same,SPOT peptide array binding signal intensity,AgNbp2,≤ 0
same,SPOT peptide array binding signal intensity,AgRvs167,≤ 0
same,SPOT peptide array binding signal intensity,AgSho1,16.5
same,SPOT peptide array binding signal intensity,AgSla1-D1-D2,2
same,SPOT peptide array binding signal intensity,AgSla1-D3,3.75
same,SPOT peptide array binding signal intensity,CaAbp1-D1,53
same,SPOT peptide array binding signal intensity,CaAbp1-D2,33.5
same,SPOT peptide array binding signal intensity,CaBbc1,9
same,SPOT peptide array binding signal intensity,CaBem1-D1,≤ 0
same,SPOT peptide array binding signal intensity,CaBzz1-D1,166
same,SPOT peptide array binding signal intensity,CaBzz1-D2,34.8
same,SPOT peptide array binding signal intensity,CaCyk3,≤ 0
same,SPOT peptide array binding signal intensity,CaFus1,9
same,SPOT peptide array binding signal intensity,CaHof1,0.25
same,SPOT peptide array binding signal intensity,CaHse1,404
same,SPOT peptide array binding signal intensity,CaLsb1,0.5
same,SPOT peptide array binding signal intensity,CaLsb4,1300
same,SPOT peptide array binding signal intensity,CaMyo5,≤ 0
same,SPOT peptide array binding signal intensity,CaNbp2,≤ 0
same,SPOT peptide array binding signal intensity,CaRvs167,≤ 0
same,SPOT peptide array binding signal intensity,CaRvs167-3,≤ 0
same,SPOT peptide array binding signal intensity,CaSho1,13.5
same,SPOT peptide array binding signal intensity,CaSla1-D1-D2,≤ 0
same,SPOT peptide array binding signal intensity,CaSla1-D3,≤ 0
same,SPOT peptide array binding signal intensity,ScAbp1,5
same,SPOT peptide array binding signal intensity,ScBbc1,2.5
same,SPOT peptide array binding signal intensity,ScBem1-D1,≤ 0
same,SPOT peptide array binding signal intensity,ScBzz1-D1,7
same,SPOT peptide array binding signal intensity,ScBzz1-D2,3
same,SPOT peptide array binding signal intensity,ScCyk3,1
same,SPOT peptide array binding signal intensity,ScFus1,≤ 0
same,SPOT peptide array binding signal intensity,ScHof1,109
same,SPOT peptide array binding signal intensity,ScHse1,≤ 0
same,SPOT peptide array binding signal intensity,ScLsb1,223
same,SPOT peptide array binding signal intensity,ScLsb2,≤ 0
same,SPOT peptide array binding signal intensity,ScLsb3,3310
same,SPOT peptide array binding signal intensity,ScLsb4,67
same,SPOT peptide array binding signal intensity,ScMyo3,≤ 0
same,SPOT peptide array binding signal intensity,ScMyo5,≤ 0
same,SPOT peptide array binding signal intensity,ScNbp2,≤ 0
same,SPOT peptide array binding signal intensity,ScPex13,680
same,SPOT peptide array binding signal intensity,ScRvs167,58.3
same,SPOT peptide array binding signal intensity,ScSho1,152
same,SPOT peptide array binding signal intensity,ScSla1-D1-D2,≤ 0
same,SPOT peptide array binding signal intensity,ScSla1-D3,≤ 0
same,SPOT peptide array binding signal intensity,SpAbp1-D1,23.5
same,SPOT peptide array binding signal intensity,SpBbc1,0.5
same,SPOT peptide array binding signal intensity,SpBzz1-D1,336
same,SPOT peptide array binding signal intensity,SpBzz1-D2,≤ 0
same,SPOT peptide array binding signal intensity,SpCyk3,1.5
same,SPOT peptide array binding signal intensity,SpHof1,≤ 0
same,SPOT peptide array binding signal intensity,SpHof1-2,12.2
same,SPOT peptide array binding signal intensity,SpHof1-3,16
same,SPOT peptide array binding signal intensity,SpHse1,28.2
same,SPOT peptide array binding signal intensity,SpLsb1,585
same,SPOT peptide array binding signal intensity,SpLsb4,1340
same,SPOT peptide array binding signal intensity,SpMyo1,≤ 0
same,SPOT peptide array binding signal intensity,SpNbp2,≤ 0
same,SPOT peptide array binding signal intensity,SpPex13,≤ 0
same,SPOT peptide array binding signal intensity,SpRvs167,462
same,SPOT peptide array binding signal intensity,SpSla1-D1-D2,≤ 0
same,SPOT peptide array binding signal intensity,SpSla1-D3,≤ 0
KKIRLIFTYPSTVGR,SPOT peptide array binding signal intensity,SpBzz1-D2,0.5
same,SPOT peptide array binding signal intensity,SpCyk3,92
same,SPOT peptide array binding signal intensity,SpHof1,315
same,SPOT peptide array binding signal intensity,SpHof1-2,91
same,SPOT peptide array binding signal intensity,SpHof1-3,872
same,SPOT peptide array binding signal intensity,SpHse1,910
same,SPOT peptide array binding signal intensity,SpLsb1,2
same,SPOT peptide array binding signal intensity,SpLsb4,210
same,SPOT peptide array binding signal intensity,SpMyo1,14
same,SPOT peptide array binding signal intensity,SpNbp2,1780
same,SPOT peptide array binding signal intensity,SpPex13,24
same,SPOT peptide array binding signal intensity,SpRvs167,21
same,SPOT peptide array binding signal intensity,SpSla1-D1-D2,5
same,SPOT peptide array binding signal intensity,SpSla1-D3,49
